Source: PubChem BioAssay (several laboratories)
Only some compounds are listed: those with a hit (about 1.4% of all), similar ones and a draw of the others.
HSV replic up = HSV replication enhancement; AID 1956; maximum fold increase; 0.005% of 220,000 active; HSV replication augmentation in cells, fold increase; in the data active = maximum fold increase above about 1.5; tested in PC3 cells
pCIP destab = lowers stability of the mouse p/CIP coactivator protein; Q05BA5; 0.01% of 290,000 active; AID 1984; F442A p/CIP-EGFP cells, EGFP fluorescence, 16 h; decrease of EGFP signal, % at 10 µM;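 active = EGFP signal decrease of at least 30% at 10 µM or well 3 SD below plate mean, unless failing retest; inactive = the rest, including hits failing retest or dose response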
MIN6 prolif = inducers of beta-cell replication in MIN6 cells; MIN6 cells proliferation, ATPlite luminescence, 48 h; cells starved in 0.2% serum; 100% = growth in 10% serum; proliferation, % at 10 µM; 0.29% of 330,000 active; AID 2380;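 active = compounds whose signal lies at least 3.5 SD above the mean of all wells on their plate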;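 note: 0% = DMSO-treated cells in low-serum medium and 100% = 10% serum control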
CR mimetic SO = yeast age-related superoxide inhibition as caloric restriction mimetic; S. cerevisiae aged cells, superoxide DHE fluorescence; stronger effect = lower value; superoxide response (% of plate mean), % at 10 µM; 0.18% of 330,000 active;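 active = superoxide response under a set limit, about three screen SD below normal, cut at about 65% in these data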;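 note: yeast aged for seven days with compound at 30 °C before DHE staining; 100% = average MFI of all compound-treated wells on the plate with controls excluded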
V-ATPase pH = regulators of yeast V-ATPase proton transport; S. cerevisiae, pHLuorin cytosolic pH fluorescence; response, % at 10 µM; 0.37% of 350,000 active; in the data active = response mostly above about 7.3%, no sharp cut-off; inactive = mostly below about 5.4%; note: actives read high
Cardio protect = protects H9c2 cardiomyocytes from peroxide injury; H2O2 injury protection, ATPLite, 2 h; protection from H2O2 cell death, % at 20 µM; 0.63% of 360,000 active; AID 588492;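 active = compounds giving at least 50% protection of heart cells from peroxide-induced death in the single-dose screen, raw or plate-pattern-corrected value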;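 note: 0% = DMSO wells with peroxide and 100% = DMSO wells without peroxide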
Starred values were filed as active, the others as inactive; i = inactive; ? = inconclusive; nt = not tested or not shown.

SMILES	HSV replic up	pCIP destab	MIN6 prolif	CR mimetic SO	V-ATPase pH	Cardio protect
CCOC(=O)c1c(C)[nH]c(C(=O)COc2ccc3ccc(=O)oc3c2)c1C	nt	nt	-3	79	3	52*
CCN(CC)C(=O)Cn1cc(S(=O)(=O)CC(=O)Nc2ccccc2C)c2ccccc21	nt	-4	3	113	4	-2
O=C(COC(=O)Cc1n[nH]c(=O)c2ccccc12)NNC(=O)c1ccc(Br)cc1	nt	nt	2	87	-1	53*
CCC(C)Nc1ncnc2c1cnn2Cc1ccc(Cl)cc1 (configuration not stated)	i	-14	-4	92	-2	89*
O=C(CN1CCN(Cc2ccccc2)CC1)Nc1cccc(Cl)c1Cl	nt	nt	nt	nt	0	-3
CCOC(=O)N1CCC(N2Cc3cccc(C(=O)Nc4cccc(F)c4)c3C2=O)CC1	i	1	-1	114	5	4
Cn1/c(=N/NC(=O)c2ccccc2F)sc2ccccc21	i	17	7	107	-2	-9
O=[N+]([O-])c1ccc(S(=O)Cc2ccccc2)c([N+](=O)[O-])c1 (configuration not stated)	nt	nt	nt	nt	22*	-21
Cc1nnn(-c2nonc2N)c1C(=O)N/N=C/c1ccccc1O	i	0	-2	94	-9	54*
Oc1ccc(CN2CCCc3ccccc32)c2cccnc12	i	5	-4	85	3	56*
COc1ccc(Cc2nc3ccc(C(=O)NC(C)Cc4ncccc4C)cc3o2)cc1OC (configuration not stated)	nt	-8	2	91	1	12
Cc1cccc(-n2ncc3c(NC(C)C)ncnc32)c1	i	4	-2	96	2	-11
CC(=O)NC(c1cc(Cl)c2cccnc2c1O)C1CC1 (configuration not stated)	nt	nt	-7	84	2	60*
COc1ccc2c(=O)cc(C(F)(F)C(F)(F)F)oc2c1	i	-14	-2	96	-1	4
O=C1c2ccccc2C(=O)N1CSc1nnc(Nc2ccccc2F)s1	i	-10	0	61*	-4	23
CCC(=O)NCCn1ccc2ccccc21	i	-16	1	93	-4	6
CC(C)(C)NC(=O)CSc1nc2ccc(Nc3nc(N4CCOCC4)nc(N4CCOCC4)n3)cc2s1	i	-8	-3	94	0	91*
CC(C)n1c(O)c(N=Nc2ccc(Cl)nn2)c2ccccc21	i	-13	0	106	-2	65*
O=C(Nc1ccccc1)NC1(C(=O)N2CCN(c3ncccn3)CC2)CCCCC1	i	-10	-2	92	16*	3
COc1cc(/C=N/NC(=O)c2ccncc2)ccc1OCC(=O)Nc1ccc(C)c(C)c1	nt	1	-1	106	-2	52*
CCCN(CCC)S(=O)(=O)c1ccc(C(=O)Nc2nnc(-c3cccc(OC)c3)o2)cc1	i	-4	0	103	-1	31
COc1ccc(NC(=O)c2cc(C3CCCCN3C(=O)c3cc(C(C)(C)C)nn3C)on2)c(C)c1 (configuration not stated)	nt	nt	nt	nt	nt	-15
Cc1cc(=O)[nH]c(N=N/C(=N/Nc2ccccc2C)c2ccccc2)n1	i	0	-4	89	-2	60*
CC(C)(C)c1ccc(OCC(=O)Nc2ccc3c4c(cccc24)C(=O)NC3=O)cc1	?	-158	nt	nt	-4	60*
CC(C)(C)c1cc(/C=N/O)cc(C(C)(C)C)c1O	i	-17	0.0*	97	3	-8
SMILES	HSV replic up	pCIP destab	MIN6 prolif	CR mimetic SO	V-ATPase pH	Cardio protect
C/C(=N\NC(=O)c1ccc(NS(=O)(=O)c2cccs2)cc1)c1cccs1	i	-7	3	119	4	-2
COc1ccc(O)c(C(=O)c2cnn(-c3ccccn3)c2)c1	i	-9	-3	111	3	0
Cc1ccc(NC(=S)N/N=C/c2ccc([N+](=O)[O-])s2)cc1	i	-14	-3	103	1	6
CN(C)c1nc(C=C(C#N)C#N)c(Cl)n1-c1ccc(F)cc1	i	4	nt	nt	-3	-11
COc1ccc(CC(=O)N(Cc2ccccc2)C(C)C)cc1	nt	-12	-2	96	0	7
CCOC(=O)N1CCN(C(=O)CSC2=NS(=O)(=O)c3ccccc3N2)CC1	nt	nt	-4	100	3	-3
COc1cc2c(C(=O)NCc3ccccn3)cn(CC(C)C)c(=O)c2cc1OC	i	-12	4	98	-1	54*
N#Cc1cnc(NCc2ccc(Cl)cc2Cl)nc1	nt	-4	1	94	-1	0
COc1cccc(/C=N/NC(=O)CSc2ccccc2C)c1O	i	-9	-5	89	0	53*
CCSc1nnc(N)s1	i	1	0	93	3	76*
Cc1c(Br)cccc1NC(=O)C1(C)CCN1C(C)C (configuration not stated)	nt	nt	nt	nt	nt	1
N#C/C(=C\c1ccc(OCCN2CCOCC2)cc1)C(=O)Nc1ccccc1	nt	-6	-2	99	1	6
CC(C)(C)S(=O)N1Cc2cc(CO)ccc2[C@@H]1CCO (some centres not stated)	nt	nt	nt	nt	0	3
COc1ccc(O)c(C(=O)c2cnc3nc4ccccc4n3c2)c1	i	-1	nt	92	2	61*
CCOC(=O)C1C(=O)CC(C)(O)C(C(=O)OCC)C1c1ccc(F)cc1 (configuration not stated)	i	-2	0	92	0	-2
O=C1NC[C@H](Cc2ccccc2)N(CC2CCN(CCC34CC5CC(CC(C5)C3)C4)CC2)C1=O	nt	nt	nt	nt	0	5
COc1ccccc1-c1cc2nc(-c3ccccc3)cc(N3CCN(C(=O)c4ccoc4)CC3)n2n1	nt	nt	nt	nt	0	50*
CC(C)(C)c1cc(C(=O)N/N=C/c2ccc(F)cc2)n(-c2ccccc2)n1	i	0	-4	92	0	-2
CCCCC(=O)NC(c1ccc(C(C)C)cc1)c1ccc2cccnc2c1O (configuration not stated)	nt	-20	-3	110	-2	51*
